Laboratory results published in article PMC7826789 (International Journal of Molecular Sciences, 2021).

Legend:
Conditions in all cases: Compound Concentration (nM):1000
[1] = tested on: NEK3
[2] = tested on: NEK4
[3] = tested on: NEK5
[4] = tested on: NEK6
[5] = tested on: NEK7
[6] = tested on: NEK9
[7] = tested on: T1, NIK
T1 construct: gene MAP3K14

[8] = tested on: T2, NIM1
T2 construct: gene MGC42105

[9] = tested on: NLK
[10] = tested on: T3, OSR1
T3 construct: gene OXSR1
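Also: KINOMEscan scanMAX binding as percent activity remaining versus control; lower means stronger binding.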

| Compound | Percent Control [1] [%] | Percent Control [2] [%] | Percent Control [3] [%] | Percent Control [4] [%] | Percent Control [5] [%] | Percent Control [6] [%] | Percent Control [7] [%] | Percent Control [8] [%] | Percent Control [9] [%] | Percent Control [10] [%] |
| --- | --- | --- | --- | --- | --- | --- | --- | --- | --- | --- |
| COc1ccc2c(-c3ccnc(Nc4cccc(OC(F)(F)F)c4)n3)cnn2n1 [GW810372X] | 22 | 80 | 7.6 | 39 | 3.6 | 47 | 96 | 77 | 81 | 100 |
| COc1cc(/C=N/Nc2ncnc3[nH]ncc23)ccc1O [GW578748X] | 43 | 98 | 100 | 100 | 96 | 100 | 100 | 37 | 100 | 100 |
| COC(=O)Nc1nc2ccc(Oc3ccc(NC(=O)Nc4cc(C(F)(F)F)ccc4F)cc3)cc2s1.Cl [GW693917A] | 87 | 83 | 76 | 100 | 100 | 50 | 80 | 79 | 95 | 100 |
| NS(=O)(=O)c1ccc(N/N=C2\C(=O)Nc3ccc(C(=O)NCc4ccncc4)cc32)cc1 [GW300657X] | 84 | 89 | 92 | 97 | 62 | 64 | 95 | 72 | 96 | 75 |
| C/C(Nc1ccc(S(N)(=O)=O)cc1)=C1/C(=O)Nc2ccccc21 [GW335962X] | 96 | 77 | 97 | 100 | 95 | 95 | 78 | 86 | 87 | 94 |
| COc1ccccc1-c1cc(/C=C2\C(=O)Nc3ncc(Br)cc32)cc(Br)c1O [GW442130X] | 100 | 100 | 100 | 100 | 100 | 100 | 100 | 100 | 100 | 77 |
| COc1cc(C)c(N(C)C(=O)CN(C)C)cc1Nc1nc(Nc2cccc(F)c2C(N)=O)c2cc[nH]c2n1 [GSK2219385] | 94 | 100 | 94 | 100 | 91 | 90 | 100 | 80 | 95 | 100 |
| NS(=O)(=O)c1ccc(N/N=C2\C(=O)Nc3ccc(-c4cnco4)cc32)cc1 [GW276655] | 96 | 99 | 72 | 77 | 82 | 79 | 37 | 84 | 100 | 100 |
| COc1cc(C=NNc2ncnc3c2cnn3-c2ccccc2)ccc1O [GW513184X] | 100 | 100 | 76 | 82 | 100 | 100 | 92 | 100 | 100 | 100 |
| COc1cc2ncn(-c3cc(O[C@H](C)c4ccccc4Cl)c(C(N)=O)s3)c2cc1OC [GSK237701A] | 85 | 88 | 9.1 | 100 | 63 | 19 | 100 | 48 | 98 | 78 |
| COc1cc(N2CCN(C(C)C)CC2)ccc1Nc1nc(Nc2ccc(F)cc2C(=O)NC[C@@H](O)CO)c2cc[nH]c2n1 [GSK1392956A] | 100 | 100 | 83 | 100 | 100 | 100 | 100 | 96 | 100 | 89 |
| CCS(=O)(=O)c1ccc(OC)c(Nc2ncc(-c3cccc(F)c3)o2)c1 [GW621970X] | 100 | 100 | 95 | 100 | 100 | 100 | 93 | 100 | 100 | 100 |
| COc1ccc(COc2ccc(Cc3cnc(N)nc3N)cc2OC)cc1 [GW632580X] | 97 | 77 | 100 | 95 | 77 | 85 | 94 | 86 | 100 | 100 |
| CCc1ccc(Oc2nccc(-c3c(-c4ccc(F)cc4)ncn3C3CCNCC3)n2)cc1 [SB-242719] | 100 | 96 | 100 | 100 | 100 | 100 | 100 | 83 | 25 | 100 |
| NS(=O)(=O)c1ccc(N/N=C2\C(=O)Nc3ccc(Cl)cc32)cc1 [GW280670X] | 100 | 100 | 100 | 100 | 100 | 100 | 100 | 100 | 100 | 100 |
| NS(=O)(=O)c1ccc(N/N=C2\C(=O)Nc3ccc(C(=O)NCCc4c[nH]cn4)cc32)cc1 [GW300660X] | 78 | 80 | 100 | 100 | 100 | 100 | 74 | 14 | 100 | 100 |
| CC(C)COC(=O)c1ccc2c(c1)/C(=C/Nc1ccc(S(N)(=O)=O)cc1)C(=O)N2 [GW416981X] | 95 | 90 | 100 | 100 | 100 | 83 | 95 | 86 | 100 | 100 |
| Cl.O=S1CCN(Cc2ccc(-c3ccc4ncnc(Nc5ccc(OCc6ccccc6)c(F)c5)c4c3)o2)CC1 [GW576924A] | 100 | 100 | 100 | 100 | 100 | 100 | 100 | 100 | 100 | 100 |
| O=C1Nc2ccc(C(=O)c3ccco3)cc2C1=Cc1cc(Cl)c(O)c(Cl)c1 [GW406108X] | 100 | 83 | 100 | 94 | 100 | 100 | 100 | 93 | 100 | 100 |
| COc1ccc2[nH]c3c4[nH]c5ccc(OC)cc5c4c4c(c3c2c1)C(=O)NC4=O [GW296115X] | 67 | 85 | 76 | 87 | 92 | 100 | 20 | 100 | 52 | 100 |
